Shown are actives, neighbours in structure and some others; about 12% of the full set was active somewhere.
BAZ2B block = blocks human BAZ2B; Q9UIF8; AlphaScreen BAZ2B-H3K14Ac peptide displacement; Potency, µM (doses to about 114 µM), inactives show at the highest dose activity change, negative = inhibition, most hits filed as inhibitors; 4.4% of 360,000 active; also: % is scaled to controls: 0 for no effect and ±100 for the full control effect; nearly all actives have a fitted effect of over 60% in size
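Protein-peptide AlphaScreen: BAZ2B 50 nM, b-H3K14Ac 50 nM, 1x PBS pH 7.4 + 0.01% Tween-20. Preincubation 30 min RT; cpd 30 min RT (top 110 uM); beads 20 min RT, light-protected.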
Sfp inh = blocks B. subtilis Sfp PPTase activity; Q9F4F7; 3.5% of 310,000 active; Biochemical Sfp PPTase activity, qHTS; Potency, µM, for inactives: largest response in the series, negative = inhibition, usual class: inhibitors;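 also: the enzyme is Sfp with the accession as filed and its product quenches rhodamine fluorescence; 0% = enzyme reaction without inhibitor and -100% = no enzyme wells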
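After 15 min at room temperature with compound, 15 nM Sfp received 5 uM rhodamine-CoA plus 12.5 uM BHQ-2-ybbR (50 mM Hepes pH 7.6, 10 mM MgCl2). Rate came from the fluorescence difference over 30 min, ex 525/em 598 nm.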
G9a block = G9a (human) methyltransferase inhibition; Potency, µM (highest dose often 102 µM), for inactives: top-dose activity, negative = inhibition, hits mostly inhibitors; 8.8% of 350,000 active; AID 504332; Q96KQ7; G9a H3K9 monomethylation, AlphaScreen, 2 h; also: % is scaled to controls: 0 for no effect and ±100 for the full control effect; nearly all actives have a fitted effect of over 75% in size
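Quantitative HTS format: methyltransferase activity on a biotin-tagged H3K9 peptide is measured by AlphaScreen, using a rabbit anti-monomethyl-H3K9 antibody with streptavidin donor and anti-IgG acceptor beads. Final levels are 20 nM enzyme, 500 nM peptide, 20 uM SAM; 2 h RT.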
HP1b binding inh = HP1-beta chromodomain-methylated histone interaction inhibition; P83916; AlphaScreen HP1-beta / biotin-H3K9me3 peptide binding; Potency, µM (doses to about 114 µM), without a hit: top-dose activity change, negative = inhibition, most hits filed as inhibitors; 0.56% of 390,000 active; also: nearly all actives have a fitted effect of over 70% in size
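Compound inhibition of the preformed complex between 50 nM HP1-beta and 50 nM biotinylated H3K9me3 peptide was read by AlphaScreen. Buffer was PBS pH 7.4 with 0.01% Tween-20. Incubations ran 30 min at room temperature, with 10 ug/mL donor/acceptor beads.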
JMJD2A Tudor inh = blocks the human JMJD2A Tudor domain. O75164. AlphaScreen JMJD2A-Tudor / H3K4me3 peptide binding. Potency, µM (doses to about 114 µM), inactives show at the highest dose activity change, negative = inhibition, most hits filed as inhibitors. 4.4% of 390,000 active; also: % is scaled to controls: 0 for no effect and ±100 for the full control effect; nearly all actives have a fitted effect of over 50% in size
L3MBTL1 block = inhibitors of human L3MBTL1; AlphaScreen L3MBTL1–H3K9me1 peptide binding; Q9Y468; 0.66% of 230,000 active; Potency, µM (titrated, usually from 57.1 µM), for inactives: top-dose activity, negative = inhibition, most hits filed as inhibitors; also: % is scaled to controls: 0 for no effect and ±100 for the full control effect; nearly all actives have a fitted effect of over 60% in size
Target sequence (Q9Y468 whole entry, looked up): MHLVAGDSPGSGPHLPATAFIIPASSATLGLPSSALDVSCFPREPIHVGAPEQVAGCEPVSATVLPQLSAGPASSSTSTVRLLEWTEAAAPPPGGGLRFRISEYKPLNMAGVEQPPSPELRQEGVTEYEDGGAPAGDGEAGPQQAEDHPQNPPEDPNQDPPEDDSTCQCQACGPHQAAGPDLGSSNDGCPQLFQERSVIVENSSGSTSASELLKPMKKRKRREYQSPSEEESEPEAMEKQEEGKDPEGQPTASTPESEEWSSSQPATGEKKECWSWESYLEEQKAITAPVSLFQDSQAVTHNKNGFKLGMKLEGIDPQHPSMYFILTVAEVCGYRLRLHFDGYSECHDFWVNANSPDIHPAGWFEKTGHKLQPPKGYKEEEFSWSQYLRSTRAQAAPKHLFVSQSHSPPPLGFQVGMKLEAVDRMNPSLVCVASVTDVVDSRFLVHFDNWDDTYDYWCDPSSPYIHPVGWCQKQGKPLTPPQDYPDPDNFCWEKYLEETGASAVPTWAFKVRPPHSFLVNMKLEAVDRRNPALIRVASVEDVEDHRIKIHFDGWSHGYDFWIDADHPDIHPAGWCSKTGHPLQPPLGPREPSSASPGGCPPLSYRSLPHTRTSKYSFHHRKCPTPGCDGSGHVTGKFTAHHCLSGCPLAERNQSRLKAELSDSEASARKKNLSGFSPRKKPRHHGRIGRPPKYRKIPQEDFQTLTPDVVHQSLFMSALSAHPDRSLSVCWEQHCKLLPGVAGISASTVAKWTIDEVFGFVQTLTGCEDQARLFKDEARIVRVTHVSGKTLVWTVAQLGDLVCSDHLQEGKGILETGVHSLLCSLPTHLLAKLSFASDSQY
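L3MBTL1 (50 nM) pre-complexed 30 min with biotinylated H3(1-15)K9me1 peptide (75 nM), then compounds added for 30 min at room temperature; AlphaScreen streptavidin donor/nickel chelate acceptor beads (10 ug/mL final) read after 30 min dark incubation.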
The depositor's hits bear a star; ? = inconclusive; · = no result shown; [ ] = another dose, or the depositor's remark. Calls follow the shape of the dose curve; as a rule, active = well fitted curve in the direction sought with a large enough effect; inconclusive = small, poorly fitted or top-dose-only effect, or another doubt; inactive = no such curve, though single readings can be large; an effect the other way counts as inactive or inconclusive. Potency is read from the fitted curve at half-maximal effect.

SMILES	BAZ2B block	Sfp inh	G9a block	HP1b binding inh	JMJD2A Tudor inh	L3MBTL1 block
CCc1ccccc1N(CC(=O)N1CCCC1)S(C)(=O)=O	4.5%	12.2%	6.2%	38.7%	8.5%	-1.6%
CC(NC(=O)CN(C)S(=O)(=O)c1ccc2c(c1)c(=O)n(C)c(=O)n2C)c1ccccc1 (stereo unspecified)	-2.0%	3.4%	8.7%[59 µM]	33.4%	1.6%	·
CC[C@]12c3[nH]c4ccccc4c3CCN1C(=O)C(CC(=O)NCCC1=CCCCC1)C[C@@H]2C(=O)N1CCN(C(=O)c2ccco2)CC1 (stereo partly specified)	·	·	·	30.4%	-25.3%	-9.5%
CNC(=O)COC(=O)c1c2c(nc3ccccc13)CCC2	50.1µM*	-3.1%	·	10.9%	?	?
CCN(CC)c1ccc(/C=N/N2CC(=O)NC2=S)cc1	-1.4%	·	7.94µM*	38.5%	-16.6%	-12.5%
COc1ccc(NC(=O)Cn2c(=O)n(Cc3ccc4c(c3)OCO4)c(=O)c3ccc(C(=O)NC4CCCCC4)cc32)cc1	·	·	4.0%[59 µM]	17.9%	-10.0%	·
CC1(C)CC(=O)C=C(NC2CCCC(O)C2)C1 (stereo unspecified)	41.1%	·	9.6%[2.33 µM]	21.3%	0.0%	10.0%
COc1cccc(OC)c1C(=O)OCC(=O)NCc1ccco1	6.2%	·	20.7%[59 µM]	40.7%	-15.8%	-1.8%
Cc1nnc(NC(=O)c2c(-c3ccccc3Cl)noc2C)s1	-18.1%	12.3%	-32.6%	23.3%	-3.4%	0.0%
CC(NC(=O)Nc1ccc([N+](=O)[O-])cc1)C(c1ccccc1)N1CCOCC1 (stereo unspecified)	15.7%	?	39.8µM*	10.9%	-28.2%	-10.2%
O=[N+]([O-])c1cc(C(F)(F)F)ccc1NC1CCN(Cc2ccccc2)CC1	25.1µM*	-5.0%	35.5µM*	50.1µM*	35.5µM*	·
COc1cc(NC(=O)CC(c2cccs2)N2Cc3ccccc3C2=O)cc(OC)c1OC (stereo unspecified)	-21.5%	·	-30.5%[59 µM]	26.5%	7.6%	·
Cc1ccc(N2CCN(/N=C/c3ccccc3[N+](=O)[O-])CC2)cc1	?	6.8%	7.94µM*	?	?	?
CC1Cc2ccccc2N1C(=O)CN(C)CC(=O)Nc1ccc(F)cc1 (stereo unspecified)	-0.8%	·	-0.9%[12.7 µM]	32.6%	-20.8%	-2.2%
NC(=O)N1CCC2(CC1)NC(=O)N(c1ccccc1)N2	-15.5%	-7.2%	7.94µM*	34.4%	-4.4%	0.6%
C[C@@H]1NC(=O)N(CCCn2ccnc2)C1=O	50.1µM*	15.4%	11.8%	15.5%	-28.4%	·
Cc1cc(C)cc(NC2=C(c3ccccc3)C(=O)c3ccccc32)c1	12.6µM*	·	8.91µM*	?	12.6µM*	·
Cc1occc1C(=O)Nc1cccc2ccccc12	-30.9%	-9.4%	11.2µM*	4.8%	-15.5%	-5.1%
CCOc1ccccc1NC(=O)CC1Nc2ccccc2NC1=O (stereo unspecified)	-28.3%	5.6%	14.1µM*	7.6%	-22.9%	0.7%[11.4 µM]
O=C(Nc1nc(-c2ccccn2)cs1)c1ccc(S(=O)(=O)N2CCCCC2)cc1	?	14.7%	65.2%[59 µM]	·	·	·
Cc1ccc(C(=O)CCS(=O)(=O)c2ccc(Br)cc2)cc1	3.9%	2.5%	28.5%	31.3%	-18.5%	·
Cc1cc(C(=O)NNC(=O)CCCCC(=O)NNC(=O)c2cc(C)[nH]n2)n[nH]1	7.3%	79.4µM*	3.98µM*	26.0%	-15.3%	12.4%
Cc1ccccc1CN1CCN(C2CCC2)CC1CCO (stereo unspecified)	9.7%	17.5%	57.9%	24.3%	-1.4%	-6.5%
Cc1cccc(C)c1OCCCCn1c(C2CC(=O)N(c3ccc(F)cc3)C2)nc2ccccc21 (stereo unspecified)	-14.9%	·	14.1µM*	16.0%	?	·
Cc1csc(NC(=O)CSc2nc(=O)[nH]c3c2CCCC3)n1	-15.3%	17.6%	27.0%[59 µM]	20.7%	-15.3%	·
SMILES	BAZ2B block	Sfp inh	G9a block	HP1b binding inh	JMJD2A Tudor inh	L3MBTL1 block
CC(=O)Nc1sc2c(c1C(c1ccccn1)N1CCCC1)CCCC2 (stereo unspecified)	-3.8%	44.7µM*	-40.8%	21.3%	?	-16.2%
COc1cc(NC(=O)c2ccc3c(SCC(=O)O)c4c(nc3c2)CCCC4)cc(OC)c1OC	-25.4%	-7.5%	?	26.1%	-29.3%	·
COc1ccc(NS(=O)(=O)c2cccc(C(=O)NCC(c3ccc(OC)cc3)N3CCCC3)c2)cc1 (stereo unspecified)	?	·	?	-2.2%	?	-8.3%
Cc1ccc(-c2nn(-c3cccc(F)c3)cc2CN2CCN(c3ccccn3)CC2)o1	50.1µM*	39.8µM*	?	?	35.5µM*	-18.8%
O=C(CC1C(=O)N(c2ccccc2)C(=O)N1Cc1ccc2c(c1)OCO2)Nc1ccccc1 (stereo unspecified)	-14.4%	·	-5.0%[59 µM]	29.7%	-16.6%	·
CCOC(=O)C1CCCN(S(=O)(=O)CCNC(=O)c2ccc(F)cc2)C1 (stereo unspecified)	1.1%	·	-2.8%[0.501 µM]	41.0%	5.2%	11.5%
CCOP(=O)(OCC)C(C#N)=C1SCN(c2ccc(Cl)cc2)CS1	7.9%	?	?	-1.6%	79.4µM*	-2.7%
CCc1nc(Nc2ccc3c(c2)OCO3)c2oc3ccccc3c2n1	?	-23.3%	30.2%[0.501 µM]	23.1%	-23.6%	-1.2%
COc1cc(Cl)ccc1NC(=S)N(CCN(C)C)C(C)c1ccncc1 (stereo unspecified)	-1.1%	7.5%	4.5%[12.7 µM]	26.1%	-10.2%	·
COc1ccc(Nc2c3c(nc4ccc(NC(=O)/C=C/c5cccc(OC)c5OC)cc24)CCCC3)cc1OC	10µM*	·	11.2µM*	?	14.1µM*	·
O=C(NC(=S)Nc1nc(-c2ccccc2)cs1)c1cccnc1	-22.6%	?	2.51µM*	-5.9%	-16.7%	·
O=[N+]([O-])c1ccc(NC(=S)N/C(=N/CS(=O)(=O)c2ccccc2)c2ccccc2)cc1	?	-6.9%	11.2µM*	25.3%	-24.6%	-7.8%
Cc1cnc(CNc2nc(-c3ccc(N(C)C)cc3)nc3ccccc23)cn1	·	-20.2%	·	·	·	·
Cc1cc2c(c(=O)o1)[C@H](O)[C@H]1O[C@@H]1C2=O	·	-13.0%	·	·	·	·
COc1ccc(NC(=O)N2CCN(c3nc(-c4cccc(OC)c4)cs3)CC2)cc1	?	3.3%	12.6µM*	-2.3%	-29.1%	-1.9%
NC(=O)C1CC(=O)N(c2ccc(OCc3c(Cl)cccc3Cl)cc2)C1 (stereo unspecified)	-7.3%	-26.1%	20.4%	32.7%	-12.4%	-15.3%
Cc1csc(SCC(=O)Nc2cc(S(=O)(=O)N3CCOCC3)ccc2N2CCOCC2)n1	2.6%	13.1%	2.9%[12.7 µM]	48.3%	-6.7%	·
CC1CCC2(CC1)NC(=O)N(CC(=O)c1ccc(Cl)s1)C2=O (stereo unspecified)	-22.3%	14.4%	2.0%	10.4%	-24.1%	·
C/C(=N/Nc1nc(-c2ccccc2)cc(-c2ccccc2)n1)c1ccc(N)cc1	?	-21.5%	11.2µM*	·	·	-16.2%
Cc1ccc(S(=O)(=O)Nc2c(O)c3ccccc3oc2=O)cc1C	5.1%	10.0%	50.1µM*	-0.8%	-1.4%	·
O=C(COC(=O)c1ccccc1Nc1ccc(SC(F)F)cc1)NCc1ccco1	7.6%	-8.2%	2.2%[59 µM]	19.8%	-1.9%	1.1%
CC(NC(=O)c1ccc(Cn2cc([N+](=O)[O-])cn2)cc1)c1ccccc1 (stereo unspecified)	8.0%	2.6%	-9.4%[59 µM]	8.7%	50.1µM*	-1.3%
NC(=O)CC(NC(=O)c1ccccc1)c1ccc(NCC2CC2)c([N+](=O)[O-])c1 (stereo unspecified)	1.0%	10.1%	-0.9%[12.7 µM]	18.1%	-24.8%	·
